Max response data for 35 molecules are collected here from PubChem BioAssay (NCATS).

Values joined by “and” are separate entries in the source; they are usually repeats but may differ in a detail not shown here. Equal entries are not always repeated. Active and inactive are the calls of the source. Calls come from the whole dose curve; as a rule, active = well fitted activation curve with a large enough effect; inconclusive = small, poorly fitted or top-dose-only effect; inactive = flat fitted curve, though single readings scatter.

Sequence of Peroxisome proliferator-activated receptor alpha (Homo sapiens) (Q07869 whole entry, looked up): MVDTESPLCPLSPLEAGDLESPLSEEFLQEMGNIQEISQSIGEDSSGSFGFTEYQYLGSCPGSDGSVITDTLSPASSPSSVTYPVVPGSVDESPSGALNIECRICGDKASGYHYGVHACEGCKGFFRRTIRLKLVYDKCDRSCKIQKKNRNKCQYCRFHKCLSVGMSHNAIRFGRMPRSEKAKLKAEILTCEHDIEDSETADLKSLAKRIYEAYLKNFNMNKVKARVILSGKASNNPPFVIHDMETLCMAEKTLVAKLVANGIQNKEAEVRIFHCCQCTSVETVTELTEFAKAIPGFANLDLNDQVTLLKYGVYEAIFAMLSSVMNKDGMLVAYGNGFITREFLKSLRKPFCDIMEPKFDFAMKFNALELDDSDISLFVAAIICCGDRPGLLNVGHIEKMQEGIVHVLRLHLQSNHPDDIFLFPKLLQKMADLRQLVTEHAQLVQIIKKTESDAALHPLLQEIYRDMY

For this experiment, the target named is Peroxisome proliferator-activated receptor alpha (Homo sapiens) (UniProt Q07869). Kind of experiment: qHTS assay for small molecule agonists of the peroxisome proliferator-activated receptor alpha (PPARalpha) signaling pathway (AID 651778). Note: % of control where 0% means no effect. As to conditions: PathHunter PPARalpha complementation, chemiluminescence, 6 h; hits give high values. An excerpt:
National Center for Advancing Translational Sciences [NCATS]
NIH Chemical Genomics Center [NCGC]
U.S. Environmental Protection Agency [EPA]
National Institutes of Environmental Health Sciences [NIEHS]
National Toxicology Program [NTP]
The Peroxisome proliferator-activated receptors (PPARs) are lipid-activated transcription factors of the nuclear receptor superfamily with three distinct subtypes (alpha, garmma and beta/delta). All these subtypes heterodimerize with retinoid X receptor and have different physiological functions. PPARalpha is highly expressed in tissues with high rates of mitochondrial fatty acid oxidation, such as liver, heart, muscle, kidney and cells of the arterial wall. PPARalpha is a major regulator of lipid metabolism and energy homeostasis.
A cell based assay was used to identify activators of PPARalpha. The assay detects binding of a ligand to PPARalpha leading to its activation, translocation and complementation thus forming a functional enzyme capable of hydrolyzing the substrate molecule and generating chemiluminescent signal.
2,000 cells in 6 uL/well were dispensed into white wall/solid bottom 1536-well plates using a Multidrop Combi (Thermo Scientific) dispenser. After incubation 37 C and 5% CO2 overnight, 23 nL compound or DMSO only were transferred by a pin tool. The plates were incubated for 6 hr at 37 C and 5% CO2. 3 ul PathHunter detection reagent (Discoverx) was then added to each well and following 60 min incubation at room temperature, chemiluminescence was quantified on a ViewLux CCD-based plate reader.
Background: qHTS replaces the single test concentration by a dilution series.
For the molecule `Cc1cc2nc3c(=O)[nH]c(=O)nc-3n(C[C@H](O)[C@H](O)[C@H](O)CO)c2cc1C`, the max response was 3.79% (inactive). For the molecule `COc1ccc(Cl)cc1C(=O)NCCc1ccc(S(=O)(=O)NC(=O)NC2CCCCC2)cc1`, the max response was 0.201% (inactive). Then `NCCNCCNCCN`, with -1.93% (inactive); and `CC(O)COc1ccccc1` (stereo not given), with -0.783% (inactive); and `CN(C)CCCN1c2ccccc2Sc2ccc(Cl)cc21`, with -0.127% (inactive). As for `O=C1NS(=O)(=O)c2ccccc21`, the figure is 0.552% (inactive); as for `COc1ccccc1O`, -1.16% (inactive) and 0.39% (inactive) and -4.81% (inactive). Then `Nc1ccc(S(=O)(=O)Nc2nccs2)cc1`, with -1.3% (inactive); and `CCCCC(CC)COC(=O)c1ccccc1O` (stereo not given), with 0.691% (inactive); and `CC12CCC(CC1)C(C)(C)O2`, with -0.195% (inactive).

For the molecule `Cc1cccc(Nc2cc(Cl)nc(SCC(=O)O)n2)c1C`, the max response is -1.35% (inactive). Then `NCCNCCNCCNCCN`, with -1.59% (inactive) and -2.29% (inactive); and `CC(CN1c2ccccc2Sc2ccccc21)N(C)C` (stereo not given), with -2.77% (inactive); and `Oc1cccc(O)c1`, with -10.6% (inactive). `O=C1O[C@H]([C@@H](O)CO)C(O)=C1O`: the max response is -1.42% (inactive) and -0.305% (inactive). As for `[Cl][In]([Cl])[Cl]`, the figure is -1.33% (inactive); as for `O=C1c2c(O)cccc2Cc2cccc(O)c21`, -2.77% (inactive). As for `CC1=C(/C=C/C(C)=C/C=C/C(C)=C/C(=O)O)C(C)(C)CCC1`, the figure is -0.0468% (inactive) and 3.03% (inactive); as for `CNC(=O)Oc1ccc2c(c1)[C@]1(C)CCN(C)[C@@H]1N2C`, -3.11% (inactive); as for `C[C@]12C[C@H](O)[C@H]3[C@@H](CCC4=CC(=O)CC[C@@]43C)[C@@H]1CC[C@@H]2C(=O)CO`, -1.77% (inactive) and -2.82% (inactive). As for `CN(C)CCOC(C)(c1ccccc1)c1ccccn1` (stereo not given), the figure is -0.887% (inactive); as for `C[C@]12CC[C@@H]3c4ccc(O)cc4CC[C@H]3[C@@H]1CCC2=O`, -1.03% (inactive); as for `CCOC(=O)c1ccc(O)cc1`, -1.04% (inactive). On to `CC(O)CN(CCN(CC(C)O)CC(C)O)CC(C)O` (stereo not given), for which the max response was -1.89% (inactive). Then `CCCCOC(=O)c1ccc(O)cc1`, with -8.78% (inactive) and 4.43% (inactive). Then `COC(=O)C1=C(C)NC(C)=C(C(=O)OC)C1c1ccccc1[N+](=O)[O-]`, with -2.24% (inactive); and `Cc1cc(CC(=O)O)n(C)c1C(=O)c1ccc(Cl)cc1`, with -2.08% (inactive).

Turning to `NC(=O)c1ncn([C@@H]2O[C@H](CO)[C@@H](O)[C@H]2O)n1`, the max response was -11% (inactive).

For the molecule `O=S(=O)(O)NC1CCCCC1`, the max response is -1.02% (inactive). As for `CCCCCCCCCCCCOS(=O)(=O)O`, the figure is 11.8% (inactive) and 23.9% (inactive) and 3.99% (inactive); as for `CC1(C)[C@@H]2CC[C@@]1(C)C(=O)C2`, 1.14% (inactive); as for `CCCc1c(OCCCCc2nn[nH]n2)ccc(C(C)=O)c1O`, 11.9% (inactive). As for `CN(C)CCC=C1c2ccccc2CCc2ccccc21`, the figure is -4.24% (inactive) and -3.42% (inactive); as for `NC(=O)N/N=C/c1ccc([N+](=O)[O-])o1`, 0.128% (inactive) and 1.29% (inactive); as for `Cc1c(O)cccc1C(=O)N[C@@H](CSc1ccccc1)[C@H](O)CN1C[C@H]2CCCC[C@H]2C[C@H]1C(=O)NC(C)(C)C`, -6.84% (inactive).
